Structures are written as SMILES.

In this assay the test system is Sonic hedgehog protein (Shh). The experiment in a line: Sonic hedgehog microarray binding compounds – biochemical, small-molecule microarray, 635/667 nm fluorescence, primary screen (AID 1151).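 Note: Shh protein binding to compounds spotted on small-molecule microarray slides; score combines spot fluorescence intensity with signal-to-noise across triplicate slides.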 Conditions: 635 nm fluorescence, higher = more signal.
Regarding `CN(C)C(=O)[C@@]1(Cc2ccccc2)COC(c2ccc(OCCCO)cc2)=N1`, the composite z-score is -0.618.

`CO[C@H]1O[C@H](CO)[C@@H](OC(=O)CCc2ccccc2)[C@H](OC(=O)c2cc3ccccc3[nH]2)[C@H]1OC(=O)c1cc2ccccc2[nH]1`: the composite z-score was 0.832.

`CN1C(=O)C2C=CC(C(O)c3cc(C(F)(F)F)cc(C(F)(F)F)c3)N(Nc3ccccc3)C2C1=O` (stereo unspecified) yielded a composite z-score of -0.145.

Take `COCCOC(=O)N1C(=O)[C@@]2(c3cc(C#CCCO)ccc31)[C@H](C(N)=O)[C@H]1C(=O)O[C@H](c3ccccc3)[C@H](c3ccccc3)N1[C@@H]2c1ccc(OCCO)cc1`: the composite z-score is 1.36.

`COCCOC(=O)N1C(=O)[C@@]2(c3cc(C#Cc4ccc(OC)cc4)ccc31)[C@H](C(=O)NC[C@H](O)c1ccccc1)[C@H]1C(=O)O[C@H](c3ccccc3)[C@H](c3ccccc3)N1[C@@H]2c1ccc(OCCO)cc1` had a composite z-score of 1.62.

Consider `COCCOC(=O)N1C(=O)[C@@]2(c3cc(C#CCNC(N)=O)ccc31)[C@H](c1ccc(OCCO)cc1)N1[C@H](c3ccccc3)[C@H](c3ccccc3)OC(=O)[C@H]1[C@@H]2C(N)=O`, for which the composite z-score was 1.44.

In turn, `CC(=O)NCCCC[C@@H]1NC(=O)[C@H]2C[C@@H](C(=O)NCCCCCNC(=O)CS)[C@@H](c3cccc(OCCO)c3)N2C1=O` came in with a composite z-score of 1.74.

As for `O=C1O[C@H](c2ccccc2)[C@H](c2ccccc2)N2[C@H]1[C@@H](C(=O)N1CCCCCCC1)[C@]1(C(=O)Nc3ccc(C#CC4(O)CCCCCC4)cc31)[C@H]2c1ccccc1OCCO`, the composite z-score was determined as 2.09.

For `COCCCNC(=O)[C@@]1(c2ccc([N+](=O)[O-])cc2)CC(=O)N(CC23CC4CC(CC(C4)C2)C3)[C@@H]1c1ccc(CO)cc1I`, the composite z-score is 0.636.

Consider `COc1ccc(C#Cc2ccc3c(c2)[C@]2(C(=O)N3)[C@H](C(=O)N3CCCCCCC3)[C@H]3C(=O)O[C@H](c4ccccc4)[C@H](c4ccccc4)N3[C@@H]2c2ccc(O)cc2)cc1`, for which the composite z-score is 1.6.

`C=C(/C(=C/C[C@H](OC(=O)c1ccncc1)c1cccc(OCCO)c1)c1cnc2ccccc2c1)C(C)C` gave a composite z-score of 2.23.

Take `CCCCCCCCCCC(O)C1C=CC2C(=O)N(C)C(=O)C2N1Nc1cc(OC)c(OC)c(OC)c1` (stereo unspecified): the composite z-score was -1.08.

`Nc1cc(Br)ccc1C(=O)O` registered a composite z-score of 0.0009.

Compound `CN(C)C(=O)[C@]1(CCS(=O)(=O)c2ccccc2)N=C(c2ccc(OCCCO)cc2)O[C@@H]1c1ccccc1` had a composite z-score of -0.707.

Turning to `O=C1N(CCS(=O)(=O)c2ccccc2)Cc2ccccc2[C@@H]2OC(c3ccc(OCCCO)cc3)=N[C@]12CCS(=O)(=O)c1ccccc1`, the composite z-score is 1.4.

In the case of `COc1ccc([Si](C)(C)[C@H]2[C@H](CC(=O)N3Cc4ccccc4C[C@H]3CO)O[C@@]3(C(=O)N(Cc4ccc(N5C(=O)c6cccc7cccc5c67)cc4)c4ccccc43)[C@@H]2C)cc1`, the composite z-score is 1.66.

Compound `COCC1=C2[C@@H](CCc3ccccc3)OB(O)C[C@@H]2[C@@H]2C(=O)N(C)C(=O)[C@@H]2C1` registered a composite z-score of 0.588.

The compound `CC(C)OC(=O)CC(=O)CC(O)c1ccc([N+](=O)[O-])cc1` (stereo unspecified) had a composite z-score of -0.514.

`CC(C)C(=C=CC[C@@H](O)c1cccc(OCCO)c1)C[C@@H](O)c1ccccn1` had a composite z-score of 0.935.

Regarding `C=CCC(OC(C)=O)[C@@H]1[C@@H](N(Cc2cccc3ccccc23)C(=O)c2cccc3ccccc23)c2cc(OCCCO)ccc2N1C(=O)c1ccc2ccccc2c1` (stereo partly specified), the composite z-score was 0.49.

Compound `CC(=O)N1CC(C(O)C2C=CC3C(=O)NC(=O)C3N2Nc2ccc(Cl)cc2Cl)c2ccccc21` (stereo unspecified) registered a composite z-score of -0.123.

The compound `COC(=O)[C@@]1(Cc2ccc(F)cc2)[C@H]2c3cc(C(=O)N(C)C)n(Cc4c(CO)[nH]cc(C)c4=O)c3C[C@H]2CN1C(=O)c1ccccc1` registered a composite z-score of -0.462.

Take `CC(C)[C@H]1NC(=O)[C@@]23C(=O)N[C@@H](Cc4ccccc4)C2[C@H](C)[C@@]2(C)O[C@H]2C3/C=C/CCC/C=C/CNC(=O)[C@H](Cc2ccccc2)NC1=O` (stereo partly specified): the composite z-score came out at 2.03.

Turning to `CCOC(=O)C[C@H]1[C@H](OC(=O)c2ccccc2-c2ccccc2)[C@@H](NC(=O)c2ccccc2)c2cc(OCCCO)ccc2N1C(=O)c1ccccc1`, the composite z-score amounted to 0.259.

Consider `COC(=O)[C@@]1(Cc2ccccc2CN=[N+]=[N-])N=C(c2ccc(OCCCO)cc2)O[C@H]1c1ccccc1`, for which the composite z-score was 0.381.

With `C=C(COC)C(=O)CC[C@@H](OC(=O)c1cccnc1)c1ccccc1OCCO`, the composite z-score was determined as 0.786.

`CC1CC/C=C\[C@H]2OC34C=CCN(CCN5CCOCC5)C(=O)[C@H]3N(C(C)CO)C(=O)[C@@H]4C2C(=O)O1` (stereo partly specified) gave a composite z-score of 1.41.

Compound `[N-]=[N+]=NCc1ccccc1[C@H]1OC(c2ccc(OCCCO)cc2)=N[C@@]1(CCS(=O)(=O)c1ccccc1)C(=O)NCc1ccccc1` had a composite z-score of -0.081.

For `COc1ccc([Si](C)(C)[C@H]2[C@H](CCO)O[C@@]3(C(=O)N(Cc4ccc(N5C(=O)c6ccccc6Oc6ccccc65)cc4)c4ccccc43)[C@@H]2C)cc1`, the composite z-score stood at 1.13.

`O=C(NCC(O)CO)[C@@]1(CCS(=O)(=O)c2ccccc2)COC(c2ccc(OCCCO)cc2)=N1` (stereo partly specified) displayed a composite z-score of -0.504.

`C=CCC(OC(C)=O)[C@@H]1[C@@H](N(Cc2cccc3ccccc23)C(=O)Cc2ccc(F)cc2)c2cc(OCCCO)ccc2N1C(=O)c1ccc(-c2ccccc2)cc1` (stereo partly specified) came in with a composite z-score of 0.246.

Turning to `C=CCNC(=O)[C@@H]1[C@H]2C(=O)O[C@H](c3ccccc3)[C@H](c3ccccc3)N2[C@H](c2ccc(O)cc2)[C@@]12C(=O)N(C(=O)OCCOC)c1ccc(C#CCCO)cc12`, the composite z-score was 2.07.

`C=CCNC(=O)[C@@H]1[C@H]2C(=O)O[C@H](c3ccccc3)[C@H](c3ccccc3)N2[C@H](c2ccc(OCCO)cc2)[C@@]12C(=O)N(C(=O)OCCOC)c1ccc(C#CCCO)cc12` showed a composite z-score of 1.17.

In the case of `C=CCOC(=O)[C@H]1[C@@H]2C(=O)O[C@@H](c3ccccc3)[C@@H](c3ccccc3)N2[C@@H](c2ccc(OCCOC(=O)[C@H]3C[C@H]4C(=O)N[C@@H](CCCCNC(C)=O)C(=O)N4[C@H]3c3cccc(OCCO)c3)cc2)[C@]12C(=O)Nc1ccc(I)cc12`, the composite z-score turned out to be 2.46.

In turn, `COCCOC(=O)N1C(=O)[C@@]2(c3cc(C#CC4=CCCCC4)ccc31)[C@H](c1ccc(O)cc1)N1[C@H](c3ccccc3)[C@H](c3ccccc3)OC(=O)[C@H]1[C@@H]2C(=O)NC[C@H](O)c1ccccc1` returned a composite z-score of 1.27.

`CN1C(=O)C2C=CC(C(O)c3ccc(I)cc3)N(Nc3ccccc3)C2C1=O` (stereo unspecified) showed a composite z-score of -0.0996.

For the origin of these results see PubChem BioAssay.
